Measured values as given in publication PMC7862700, “An all-to-all approach to the identification of sequence-specific readers for epigenetic DNA modifications on cytosine”.

What was measured:
Experiment in all cases: DAPPL (digital affinity profiling via proximity ligation, sequencing); 10 mM Tris-HCl pH 7.5, 50 mM NaCl, 1 mM DTT, 4% glycerol, room temperature, 30 min; GST-TFs on glutathione beads, 16-mer random dsDNA library, 0.1% formaldehyde crosslink after washing; high values mean tight binding
Conditions in all cases: protein: recombinant; tags: N-terminal GST; dsDNA, one strand shown
[1] = biological target: T1, FLI1 (Homo sapiens, UniProt Q01543 1-452)
T1 sequence: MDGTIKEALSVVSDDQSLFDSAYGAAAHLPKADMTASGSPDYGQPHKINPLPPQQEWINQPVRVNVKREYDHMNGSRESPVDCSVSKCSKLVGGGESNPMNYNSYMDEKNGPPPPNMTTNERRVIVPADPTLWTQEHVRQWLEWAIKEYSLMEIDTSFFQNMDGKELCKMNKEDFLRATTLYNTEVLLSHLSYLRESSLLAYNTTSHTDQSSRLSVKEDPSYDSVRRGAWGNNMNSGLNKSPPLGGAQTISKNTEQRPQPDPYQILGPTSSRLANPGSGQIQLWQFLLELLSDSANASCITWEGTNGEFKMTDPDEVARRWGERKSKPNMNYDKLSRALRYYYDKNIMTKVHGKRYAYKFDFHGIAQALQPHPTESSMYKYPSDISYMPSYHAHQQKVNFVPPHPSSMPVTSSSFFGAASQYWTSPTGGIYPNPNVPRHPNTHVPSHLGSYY
Summary of the method: (§1)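 Binding signal is each hexamer's read frequency for a factor divided by its frequency in the tag-only sample. The factors were GST-fused human transcription factors from yeast, captured on glutathione beads, DNA-barcoded and pooled with that sample. Pools were incubated with 200 nmole of a random double-stranded 16-mer DNA library in Tris/NaCl/DTT/glycerol buffer at room temperature for 30 min, then washed, crosslinked with 0.1% formaldehyde, proximity-ligated with BsaI/T4 ligase (1 h, 37 °C), PCR-amplified and sequenced on an Illumina NextSeq500.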

[2] = biological target: T2, ELK1 (Homo sapiens, UniProt P19419 1-428)
T2 sequence: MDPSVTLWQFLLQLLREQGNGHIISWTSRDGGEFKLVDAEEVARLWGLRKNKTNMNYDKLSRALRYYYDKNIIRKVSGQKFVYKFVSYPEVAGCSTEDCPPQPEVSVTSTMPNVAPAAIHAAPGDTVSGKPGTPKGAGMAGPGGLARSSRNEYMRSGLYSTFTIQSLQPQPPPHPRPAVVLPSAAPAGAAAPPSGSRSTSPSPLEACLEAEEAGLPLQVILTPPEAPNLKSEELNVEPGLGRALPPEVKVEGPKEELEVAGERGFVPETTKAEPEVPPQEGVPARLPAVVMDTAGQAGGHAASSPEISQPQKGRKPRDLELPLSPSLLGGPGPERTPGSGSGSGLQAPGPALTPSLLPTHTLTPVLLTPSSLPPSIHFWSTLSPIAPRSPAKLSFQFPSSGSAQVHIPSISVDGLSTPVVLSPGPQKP
Summary of the method: as §1

[3] = biological target: T3, GABPA (Homo sapiens, UniProt Q06546 1-454)
T3 sequence: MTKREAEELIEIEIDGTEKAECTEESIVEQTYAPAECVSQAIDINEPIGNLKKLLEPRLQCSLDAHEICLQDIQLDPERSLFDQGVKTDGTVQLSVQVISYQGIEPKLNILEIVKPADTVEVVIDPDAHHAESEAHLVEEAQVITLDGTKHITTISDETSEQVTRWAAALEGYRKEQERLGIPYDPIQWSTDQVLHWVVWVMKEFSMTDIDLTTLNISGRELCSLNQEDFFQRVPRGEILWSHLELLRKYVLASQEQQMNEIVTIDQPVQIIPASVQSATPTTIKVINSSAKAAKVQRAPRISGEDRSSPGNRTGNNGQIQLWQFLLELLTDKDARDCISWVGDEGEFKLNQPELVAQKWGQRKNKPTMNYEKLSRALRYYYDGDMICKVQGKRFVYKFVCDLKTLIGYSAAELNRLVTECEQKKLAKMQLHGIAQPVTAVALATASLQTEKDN
Summary of the method: as §1

[4] = biological target: T4, ERG (Homo sapiens, UniProt P11308 1-479)
T4 sequence: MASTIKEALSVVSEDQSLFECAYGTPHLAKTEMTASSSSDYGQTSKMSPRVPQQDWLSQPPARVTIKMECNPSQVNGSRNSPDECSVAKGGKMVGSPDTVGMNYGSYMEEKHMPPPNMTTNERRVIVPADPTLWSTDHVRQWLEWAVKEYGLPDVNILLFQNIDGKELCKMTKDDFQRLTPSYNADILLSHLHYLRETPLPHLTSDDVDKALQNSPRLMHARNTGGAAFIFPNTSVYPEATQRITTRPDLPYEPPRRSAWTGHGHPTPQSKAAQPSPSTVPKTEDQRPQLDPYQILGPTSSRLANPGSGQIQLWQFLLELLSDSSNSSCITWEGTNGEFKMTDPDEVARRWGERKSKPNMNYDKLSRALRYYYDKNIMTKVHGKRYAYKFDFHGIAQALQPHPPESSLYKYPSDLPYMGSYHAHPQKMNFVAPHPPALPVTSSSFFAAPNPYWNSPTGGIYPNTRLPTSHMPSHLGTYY
Summary of the method: as §1

[5] = biological target: ELF1 (Homo sapiens, UniProt P32519 1-619)
Chain of ELF1 (P32519 whole entry): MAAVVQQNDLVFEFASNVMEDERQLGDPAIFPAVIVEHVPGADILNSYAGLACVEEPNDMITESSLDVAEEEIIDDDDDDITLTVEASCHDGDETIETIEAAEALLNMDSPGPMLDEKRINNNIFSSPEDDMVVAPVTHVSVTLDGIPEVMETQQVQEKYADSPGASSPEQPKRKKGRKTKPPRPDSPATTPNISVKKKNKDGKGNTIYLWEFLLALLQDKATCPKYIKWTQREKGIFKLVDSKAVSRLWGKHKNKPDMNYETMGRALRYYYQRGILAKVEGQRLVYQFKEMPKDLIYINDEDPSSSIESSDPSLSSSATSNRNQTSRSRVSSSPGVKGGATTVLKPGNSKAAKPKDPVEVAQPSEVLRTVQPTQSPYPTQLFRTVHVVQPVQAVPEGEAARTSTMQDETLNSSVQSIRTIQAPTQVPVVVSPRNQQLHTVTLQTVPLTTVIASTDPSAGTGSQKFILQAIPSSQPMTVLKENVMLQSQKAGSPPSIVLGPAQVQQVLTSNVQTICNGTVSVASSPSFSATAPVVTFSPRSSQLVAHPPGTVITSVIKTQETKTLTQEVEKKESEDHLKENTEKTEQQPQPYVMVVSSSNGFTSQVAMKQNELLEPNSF
Summary of the method: as §1

[6] = biological target: T5, EHF (Homo sapiens, UniProt Q9NZC4 1-300)
T5 sequence: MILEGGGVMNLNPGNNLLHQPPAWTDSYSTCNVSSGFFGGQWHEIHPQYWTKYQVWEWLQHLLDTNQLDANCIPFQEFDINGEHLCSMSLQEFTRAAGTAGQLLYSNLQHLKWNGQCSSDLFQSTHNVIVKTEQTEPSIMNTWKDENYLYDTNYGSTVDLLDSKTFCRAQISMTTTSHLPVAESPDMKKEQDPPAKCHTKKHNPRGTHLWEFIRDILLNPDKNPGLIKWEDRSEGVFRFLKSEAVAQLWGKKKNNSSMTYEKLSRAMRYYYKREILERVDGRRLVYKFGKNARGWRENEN
Summary of the method: as §1

[7] = biological target: SPIB (Homo sapiens, UniProt Q01892 1-262)
Chain of SPIB (Q01892 whole entry): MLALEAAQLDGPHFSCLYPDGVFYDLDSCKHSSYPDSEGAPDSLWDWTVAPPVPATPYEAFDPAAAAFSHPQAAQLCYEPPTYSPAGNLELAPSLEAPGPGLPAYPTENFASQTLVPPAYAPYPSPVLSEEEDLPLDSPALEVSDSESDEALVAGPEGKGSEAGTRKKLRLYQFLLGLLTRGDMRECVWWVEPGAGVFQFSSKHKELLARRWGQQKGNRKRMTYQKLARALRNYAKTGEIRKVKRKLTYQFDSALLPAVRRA
Summary of the method: as §1

[8] = biological target: T6, FEV (Homo sapiens, UniProt Q99581 1-238)
T6 sequence: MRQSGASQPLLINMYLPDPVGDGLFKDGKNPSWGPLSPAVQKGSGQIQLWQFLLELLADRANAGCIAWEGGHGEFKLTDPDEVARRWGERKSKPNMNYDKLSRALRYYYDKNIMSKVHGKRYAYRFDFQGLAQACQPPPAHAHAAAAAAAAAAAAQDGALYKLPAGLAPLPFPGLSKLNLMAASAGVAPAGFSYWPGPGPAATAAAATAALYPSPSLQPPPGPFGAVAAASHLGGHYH
Summary of the method: as §1

[9] = biological target: ETV5 (Homo sapiens, UniProt P41161 1-510)
Chain of ETV5 (P41161 whole entry): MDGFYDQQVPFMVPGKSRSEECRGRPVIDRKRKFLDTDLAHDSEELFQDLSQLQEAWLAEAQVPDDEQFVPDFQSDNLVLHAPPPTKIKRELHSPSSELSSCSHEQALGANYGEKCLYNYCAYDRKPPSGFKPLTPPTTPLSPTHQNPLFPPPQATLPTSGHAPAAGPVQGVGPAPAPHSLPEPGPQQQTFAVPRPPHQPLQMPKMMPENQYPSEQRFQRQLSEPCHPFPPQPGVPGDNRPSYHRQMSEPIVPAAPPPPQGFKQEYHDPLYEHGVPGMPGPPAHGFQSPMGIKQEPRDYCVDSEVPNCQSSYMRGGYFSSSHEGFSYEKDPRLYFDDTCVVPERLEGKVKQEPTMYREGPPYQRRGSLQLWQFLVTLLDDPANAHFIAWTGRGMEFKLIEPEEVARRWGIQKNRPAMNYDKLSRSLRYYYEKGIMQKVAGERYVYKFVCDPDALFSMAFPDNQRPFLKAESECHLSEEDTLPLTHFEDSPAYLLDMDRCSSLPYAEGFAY
Summary of the method: as §1

[10] = biological target: ELF4 (Homo sapiens, UniProt Q99607 1-663)
Chain of ELF4 (Q99607 whole entry): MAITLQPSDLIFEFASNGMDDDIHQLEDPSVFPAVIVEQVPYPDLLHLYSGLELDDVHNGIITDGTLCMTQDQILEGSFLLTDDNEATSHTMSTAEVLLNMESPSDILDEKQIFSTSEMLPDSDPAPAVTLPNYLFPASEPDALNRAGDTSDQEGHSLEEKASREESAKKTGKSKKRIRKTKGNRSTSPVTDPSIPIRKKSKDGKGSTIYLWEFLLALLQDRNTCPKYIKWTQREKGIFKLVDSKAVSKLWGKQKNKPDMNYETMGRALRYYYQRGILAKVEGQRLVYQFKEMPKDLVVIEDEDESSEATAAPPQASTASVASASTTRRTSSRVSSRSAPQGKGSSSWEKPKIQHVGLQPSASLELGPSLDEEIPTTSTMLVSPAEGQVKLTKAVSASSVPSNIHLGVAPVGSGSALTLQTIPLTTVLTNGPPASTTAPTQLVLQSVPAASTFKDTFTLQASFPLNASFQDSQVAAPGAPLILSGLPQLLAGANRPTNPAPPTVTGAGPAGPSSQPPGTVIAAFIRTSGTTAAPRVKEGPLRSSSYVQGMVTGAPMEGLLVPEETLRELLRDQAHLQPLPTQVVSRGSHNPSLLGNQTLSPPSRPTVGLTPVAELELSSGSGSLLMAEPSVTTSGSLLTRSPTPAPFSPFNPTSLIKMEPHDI
Summary of the method: as §1

[11] = biological target: T7, ETV2 (Homo sapiens, UniProt O00321 1-342)
T7 sequence: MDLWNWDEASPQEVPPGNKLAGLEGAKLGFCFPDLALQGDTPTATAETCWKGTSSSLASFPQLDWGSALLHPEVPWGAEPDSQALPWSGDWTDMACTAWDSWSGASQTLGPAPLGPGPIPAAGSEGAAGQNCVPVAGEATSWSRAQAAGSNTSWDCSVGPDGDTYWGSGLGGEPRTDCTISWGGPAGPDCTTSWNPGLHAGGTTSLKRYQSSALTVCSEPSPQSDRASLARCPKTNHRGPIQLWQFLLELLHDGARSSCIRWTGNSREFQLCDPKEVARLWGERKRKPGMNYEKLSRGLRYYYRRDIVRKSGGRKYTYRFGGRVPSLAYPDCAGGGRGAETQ
Summary of the method: as §1

[12] = biological target: T8, ELF3 (Homo sapiens, UniProt P78545 1-371)
T8 sequence: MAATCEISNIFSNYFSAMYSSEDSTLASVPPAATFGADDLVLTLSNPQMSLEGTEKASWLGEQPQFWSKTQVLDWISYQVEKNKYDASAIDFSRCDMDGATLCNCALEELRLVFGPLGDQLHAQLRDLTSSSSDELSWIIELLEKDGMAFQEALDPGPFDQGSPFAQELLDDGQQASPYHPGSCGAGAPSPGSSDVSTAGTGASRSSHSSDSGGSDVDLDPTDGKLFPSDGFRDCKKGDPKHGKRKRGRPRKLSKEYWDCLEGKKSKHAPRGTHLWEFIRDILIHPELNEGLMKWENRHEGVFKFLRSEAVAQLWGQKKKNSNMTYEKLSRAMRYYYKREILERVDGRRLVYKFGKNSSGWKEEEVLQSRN
Summary of the method: as §1

[13] = biological target: ETV1 (Homo sapiens, UniProt P50549 1-477)
Chain of ETV1 (P50549 whole entry): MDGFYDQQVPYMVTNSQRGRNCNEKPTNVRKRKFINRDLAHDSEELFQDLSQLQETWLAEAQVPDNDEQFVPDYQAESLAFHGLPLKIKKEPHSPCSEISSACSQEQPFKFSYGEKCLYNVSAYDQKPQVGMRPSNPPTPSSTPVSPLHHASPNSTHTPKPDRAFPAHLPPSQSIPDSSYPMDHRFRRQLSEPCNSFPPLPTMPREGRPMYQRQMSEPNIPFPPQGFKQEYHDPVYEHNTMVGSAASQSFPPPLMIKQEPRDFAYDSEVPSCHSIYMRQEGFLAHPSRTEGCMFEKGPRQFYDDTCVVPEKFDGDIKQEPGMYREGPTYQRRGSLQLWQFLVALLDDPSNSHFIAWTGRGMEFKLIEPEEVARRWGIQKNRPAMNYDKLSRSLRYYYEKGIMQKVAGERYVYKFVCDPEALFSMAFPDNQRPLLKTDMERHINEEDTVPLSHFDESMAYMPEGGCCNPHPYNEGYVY
Summary of the method: as §1

[14] = biological target: T9, ETV3L (Homo sapiens, UniProt Q6ZN32 1-361)
T9 sequence: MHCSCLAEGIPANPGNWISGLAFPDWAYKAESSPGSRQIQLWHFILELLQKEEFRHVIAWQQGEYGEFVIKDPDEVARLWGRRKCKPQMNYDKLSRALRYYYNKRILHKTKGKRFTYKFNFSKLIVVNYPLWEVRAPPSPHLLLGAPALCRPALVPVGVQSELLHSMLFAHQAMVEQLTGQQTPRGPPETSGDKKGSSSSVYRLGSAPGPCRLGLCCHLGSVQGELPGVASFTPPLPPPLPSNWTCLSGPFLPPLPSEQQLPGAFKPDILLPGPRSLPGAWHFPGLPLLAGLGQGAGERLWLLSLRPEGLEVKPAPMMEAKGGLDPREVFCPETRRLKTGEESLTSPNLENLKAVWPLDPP
Summary of the method: as §1

[15] = biological target: T10, ETS2 (Homo sapiens, UniProt P15036 1-469)
T10 sequence: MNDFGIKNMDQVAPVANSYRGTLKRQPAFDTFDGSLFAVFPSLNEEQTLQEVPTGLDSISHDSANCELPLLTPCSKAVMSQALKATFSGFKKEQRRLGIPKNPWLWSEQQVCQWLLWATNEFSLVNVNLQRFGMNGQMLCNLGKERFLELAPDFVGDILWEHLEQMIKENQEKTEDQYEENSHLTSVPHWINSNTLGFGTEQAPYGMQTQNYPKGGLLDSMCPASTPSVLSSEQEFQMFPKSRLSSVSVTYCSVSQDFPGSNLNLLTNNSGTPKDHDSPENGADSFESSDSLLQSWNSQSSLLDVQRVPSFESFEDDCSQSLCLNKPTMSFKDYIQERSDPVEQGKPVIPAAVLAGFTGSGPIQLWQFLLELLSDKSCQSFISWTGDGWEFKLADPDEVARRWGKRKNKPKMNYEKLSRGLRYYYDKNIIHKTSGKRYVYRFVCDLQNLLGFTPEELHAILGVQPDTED
Summary of the method: as §1

[16] = biological target: T11, ETV3 (Homo sapiens, UniProt P41162-2 1-143)
T11 sequence: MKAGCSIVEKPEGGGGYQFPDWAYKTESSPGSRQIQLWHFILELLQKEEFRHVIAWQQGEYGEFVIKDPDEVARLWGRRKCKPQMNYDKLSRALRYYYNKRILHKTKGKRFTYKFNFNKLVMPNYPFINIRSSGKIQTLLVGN
Summary of the method: as §1

[17] = biological target: ETV6 (Homo sapiens, UniProt P41212 1-452)
Chain of ETV6 (P41212 whole entry): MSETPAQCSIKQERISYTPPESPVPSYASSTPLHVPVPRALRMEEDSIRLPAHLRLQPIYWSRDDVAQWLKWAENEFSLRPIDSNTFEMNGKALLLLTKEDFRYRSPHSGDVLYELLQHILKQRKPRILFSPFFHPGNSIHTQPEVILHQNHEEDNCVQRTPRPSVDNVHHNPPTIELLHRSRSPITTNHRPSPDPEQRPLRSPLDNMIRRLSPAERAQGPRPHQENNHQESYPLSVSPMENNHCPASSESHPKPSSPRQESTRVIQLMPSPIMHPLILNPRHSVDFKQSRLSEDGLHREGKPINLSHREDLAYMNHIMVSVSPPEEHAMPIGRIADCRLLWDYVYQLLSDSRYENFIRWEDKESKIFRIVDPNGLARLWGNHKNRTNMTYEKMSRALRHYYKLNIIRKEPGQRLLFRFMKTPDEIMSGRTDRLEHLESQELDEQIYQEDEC
Summary of the method: as §1

**Q.** ACACGC was tested. Which binding signal [1] did it give?
**A.** 1.15 fold enrichment (6-mer frequency, TF over GST control)

**Q.** And the binding signal [2]?
**A.** 1.06 fold enrichment (6-mer frequency, TF over GST control)

**Q.** What about the binding signal [3] of the same sequence?
**A.** 1.13 fold enrichment (6-mer frequency, TF over GST control)

**Q.** And the binding signal [4]?
**A.** 1.15 fold enrichment (6-mer frequency, TF over GST control)

**Q.** What about the binding signal [5] of the same sequence?
**A.** 1.17 fold enrichment (6-mer frequency, TF over GST control)

**Q.** What about the binding signal [6] of the same sequence?
**A.** 1.08 fold enrichment (6-mer frequency, TF over GST control)

**Q.** What about the binding signal [7] of the same sequence?
**A.** 1.1 fold enrichment (6-mer frequency, TF over GST control)

**Q.** What about the binding signal [8] of the same sequence?
**A.** 1.09 fold enrichment (6-mer frequency, TF over GST control)

**Q.** What about the binding signal [9] of the same sequence?
**A.** 1.1 fold enrichment (6-mer frequency, TF over GST control)

**Q.** And the binding signal [10]?
**A.** 1.15 fold enrichment (6-mer frequency, TF over GST control)

**Q.** And the binding signal [11]?
**A.** 1.19 fold enrichment (6-mer frequency, TF over GST control)

**Q.** What about the binding signal [12] of the same sequence?
**A.** 1.11 fold enrichment (6-mer frequency, TF over GST control)

**Q.** And the binding signal [13]?
**A.** 1.11 fold enrichment (6-mer frequency, TF over GST control)

**Q.** What about the binding signal [14] of the same sequence?
**A.** 1.07 fold enrichment (6-mer frequency, TF over GST control)

**Q.** And the binding signal [15]?
**A.** 1.05 fold enrichment (6-mer frequency, TF over GST control)

**Q.** What about the binding signal [16] of the same sequence?
**A.** 1.13 fold enrichment (6-mer frequency, TF over GST control)

**Q.** What about the binding signal [17] of the same sequence?
**A.** 1.13 fold enrichment (6-mer frequency, TF over GST control)
